In the library only some 7.4% were active in any assay of this set; here they are far more common.
ELG1 genotox: induces genotoxicity in HEK293T cells with luciferase-tagged ELG1; HEK293T ELG1-luciferase reporter, luminescence, 16 h; Potency, µM (top dose mostly 46 µM), inactives show top-dose activity change, positive = activation, hits mostly activators; 330,000 tested, 1.3% active; AID 504466; further: % of control where 0% means no effect; nearly all actives have a fitted effect of over 60% in size
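Screening used a luciferase reporter fused to human ELG1 in HEK293T cells. Luminescence was read on a CCD plate imager after 16 hr exposure and 30 min ONE-Glo incubation.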
NPC1 prom act: NPC1 promoter activation. Huh7 NPC1 promoter luciferase reporter, 24 h. Potency, µM (top dose mostly 9.22 µM), inactives show at the highest dose activation, most hits filed as activators. 320,000 tested, 2.4% active; further: % of control where 0% means no effect; nearly all actives have a fitted effect of over 60% in size
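In 1536-well qHTS, Huh7 cells harboring an NPC1 promoter–luciferase construct received compound for 24 h; activation was quantified by luminescence following luciferase reagent addition.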
SMN2 splice enh: increases expression of the SMN2 splice variant. HEK293 SMN2-luciferase splicing reporter, luminescence, 30-36 h. Potency, µM (titrated, usually from 46.1 µM), without a hit: top-dose activity change, positive = activation, most hits filed as activators. 210,000 tested, 2.8% active; further: % of control where 0% means no effect; nearly all actives have a fitted effect of over 55% in size
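qHTS luciferase splicing reporter: luminescence rises when SMN2 exon 7 is included in transfected HEK293 cells. Compound exposure lasted 30-36 h at 37C, with 4.5 mM final sodium butyrate as control, followed by a ONE-Glo read.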
Rab9 prom act: Rab9 promoter activation. Huh7 Rab9 promoter-luciferase reporter, luminescence, 24 h. Potency, µM (top dose mostly 9.22 µM), for inactives: top-dose activation, negative = inhibition, most hits filed as activators. 320,000 tested, 2.8% active; further: % of control where 0% means no effect; nearly all actives have a fitted effect of over 60% in size
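Luminescence from Amplite-detected luciferase (10 minutes, ambient) reports Rab9 promoter activation. Before that, stable Rab9-luciferase Huh7 cells (1500/well, reduced-serum OP-MEM I plus 10% FBS) were exposed to compound for 24 hours at 37C.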
FLuc counter: inhibits or activates purified firefly luciferase, miR-21 counter-screen; purified FLuc, Km substrates, luminescence inhibition; Potency, µM (top dose mostly 57.5 µM), inactives show at the highest dose activity change, negative = inhibition, actives largely listed as inhibitors; 360,000 tested, 6.9% active;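 further: plate controls were vehicle for no effect and reference inhibitor for full effect; nearly all actives have a fitted effect of over 55% in size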
Target sequence (P08659 whole entry, looked up): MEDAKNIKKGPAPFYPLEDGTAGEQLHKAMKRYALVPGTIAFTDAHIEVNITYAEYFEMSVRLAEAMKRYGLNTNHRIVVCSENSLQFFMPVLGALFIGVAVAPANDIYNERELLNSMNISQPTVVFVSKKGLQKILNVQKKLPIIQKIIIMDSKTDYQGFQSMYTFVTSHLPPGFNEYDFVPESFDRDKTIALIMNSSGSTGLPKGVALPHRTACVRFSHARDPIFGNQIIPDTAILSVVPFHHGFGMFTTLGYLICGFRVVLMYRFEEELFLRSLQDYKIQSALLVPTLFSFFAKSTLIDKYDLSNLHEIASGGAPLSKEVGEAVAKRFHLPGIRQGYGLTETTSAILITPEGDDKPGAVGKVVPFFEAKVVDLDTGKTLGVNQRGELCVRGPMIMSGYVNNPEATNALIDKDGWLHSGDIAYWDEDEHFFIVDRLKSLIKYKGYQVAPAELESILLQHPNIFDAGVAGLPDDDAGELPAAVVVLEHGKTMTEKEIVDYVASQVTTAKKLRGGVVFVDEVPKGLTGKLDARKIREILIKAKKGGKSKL
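Biochemical qHTS of compounds, final roughly 60 µM downward over six points, against 10 nM purified firefly luciferase using Km concentrations of substrates (10 uM D-luciferin, 10 uM ATP) in Tris acetate pH 7.5 buffer; luminescence output.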
* marks the source's active call; other numbers are inactive results; ? = inconclusive; · = not tested or not shown; ! = not confirmed by another sample; [ ] = dose if it differs, or a comment. The call rests on the fitted dose curve; in most records, active means well fitted curve in the direction sought with a large enough effect; inconclusive means small, poorly fitted or top-dose-only effect, or another doubt; inactive means no such curve, though single readings can be large; an effect the other way counts as inactive or inconclusive. Potency means the concentration at half of the fitted maximal effect.

SMILES	ELG1 genotox	NPC1 prom act	SMN2 splice enh	Rab9 prom act	FLuc counter
COc1cc(C(=O)Oc2ccccc2/C=N/NC(=O)c2ccc(C)c(Cl)c2)cc(OC)c1OC	?	-23%	-96%	-33%	-1%
COc1ccccc1/C=C/C(=O)NCCC1=CCCCC1	?	4µM*	11µM*	3.2µM*	11µM*
C=CCn1c(C)cc(-c2csc(NC)n2)c1C	-6%	0%	-16%	-3%	-15%
CCOc1ccc(-c2cn3c(n2)sc2cc(C(=O)NC4CCCc5ccccc54)ccc23)cc1 (stereo not drawn)	·	·	·	·	2%
Cc1cccc(N=Nc2ccc(O)c3ncccc23)c1	12µM*	13%	-51%	-3%	11µM*
O=C(O)c1ccc(Nc2nc3c(s2)CCCC3)cc1	?	-28%	0.63µM*	0.04µM*	0.3µM*
CN(Cc1ccc2c(c1)OCCO2)C(=O)CSc1ncnc2sccc12	-5%	·	·	·	·
CCCCNC(=S)Nc1ccc(-c2nc3ccc(C)cc3s2)cc1	4.6µM*	3.5µM*	3.5µM*	2.8µM*	1.7µM*
COc1cccc(Cn2c(=O)c(CCc3ccccc3)nc3cnc(OC)nc32)c1	·	·	-28%	·	·
O=C(Nc1ccccc1O)c1ccc(NS(=O)(=O)c2cccc3cccnc23)cc1	16µM*	3%	·	?	?
Cc1ccccc1C(=O)Nc1ccc(N2CCOCC2)nc1	16%	21%	9%	29%	?
O=C(Nc1ccc(F)cc1F)c1cc(=O)n(-c2ccccc2)c(=O)[nH]1	-6%	-1%	4%	5%	-17%
COc1ccc(C2CC(c3cccs3)=NN2c2nc(-c3ccccc3)cs2)cc1OC (stereo not drawn)	-4%	1%	-4%	-5%	1%
CCNC(=O)c1c(O)c2c([nH]c1=O)CCCC2	3%	2%	·	15%	-10%
CCOc1ccc(-c2nc(SCC(=O)NC3CCCC3)c(-c3ccccc3)[nH]2)cc1OC	·	·	-85%	·	24µM*
Nc1nccc(-c2cccs2)n1	0%	-1%	14%	2%	0%
Oc1ccccc1C=NCCN=Cc1ccccc1O	0%	0%	·	1%	-7%
O=C(c1ccc(Cl)cc1)N1CCN(c2ncccn2)CC1	-5%	2%	·	1%	-2%
Cc1cc(N2CCOCC2)nc2ccc(NC(=O)CCC(=O)N3CCC(C)CC3)cc12	7%	?	·	4.5µM*	12µM*
CSC(=S)N/N=C(\C)c1ccccc1	?	1%	-5%	12%	21µM*
CCCN(Cc1nnc(-c2ccccc2Cl)o1)C(=O)c1oc2ccccc2c1C	-1%	-3%	·	-2%	0%
Cc1ccc(C)c(N2CCN(CCCNC(=O)c3cnn(-c4ccc(F)cc4)c3C3CCN(C(=O)OC(C)(C)C)CC3)CC2)c1	·	·	·	·	6%
CCOc1ccc(N=C(NN)c2ccc3ccccc3n2)cc1	?	29%	15%	?	11µM*
COc1ccccc1NC(=O)CC1S/C(=N/N=C(\C)C2CCCCC2)NC1=O (stereo not drawn)	-7%	-5%	·	3%	1%
Cc1cnc(NC(=O)c2sc3ccccc3c2Cl)s1	0.65µM*	?	1µM*	?	0.3µM*
SMILES	ELG1 genotox	NPC1 prom act	SMN2 splice enh	Rab9 prom act	FLuc counter
O=S(=O)(NCc1ccccn1)c1cc(C(F)(F)F)ccc1Cl	-1%	-3%	-5%	-2%	-3%
Fc1cccc2sc(Nc3nc4cc5c(cc4s3)OCO5)nc12	7.3µM*	4µM*	5µM*	3.2µM*	4.3µM*
Clc1ncnc2c1oc1ccccc12	?	1%	13µM*	-1%	9.5µM*
COc1ccccc1N1CCN(/N=C\c2ccc(C)o2)CC1	?	3.5µM*	11µM*	3.2µM*	21µM*
O=C(Nc1ccc(N2CCCC2)c(Cl)c1)c1ccc(Br)o1	?	3.5µM*	11µM*	2.8µM*	5.4µM*
N#C/C(=C\c1ccccc1)c1ccccn1	?	?	21%	?	19µM*
COc1ccc(OCC(=O)N(C)Cc2ccccc2)cc1	6%	-6%	1%	7%	-1%
Cc1ccc(C(=O)Nc2ccccc2-c2ccccc2)o1	-2%	-1%	25%	-3%	?
COc1ccccc1C(=O)NC(=S)N1CCc2ccccc21	5%	1%	6%	0%	-20%
Cc1ccc(C(=O)OCC(=O)NC2CC2)cc1S(=O)(=O)N1CCOCC1	0%	-1%	·	-3%	-3%
COc1ccc(Cc2nnc(NC(=O)c3cccs3)s2)cc1	?	0%	-7%	1%	?
Cc1cc(NC(=O)c2ccco2)ncc1NC(=O)Cc1ccccc1	17%	?	8%	3.2µM*	17µM*
COc1cc(C(=O)Oc2ccc3ccc(O)cc3c2)cc(OC)c1OC	?	0%	·	4%	-12%
CCOc1ccc2nc(N3C(=O)/C(=C/c4ccccc4)NC3=S)sc2c1	?	?	·	?	6µM*
COc1ccc(CNC(=O)c2ccc(-c3ccccc3)cc2)cc1	?	?	2%	?	?
C[N+]1(NCC[N@@+]2(C)CCc3ccccc3C2)CCCCC1	·	·	-4%[9.22 µM]	·	·
Cc1ccc2oc(C(=O)NC3CCS(=O)(=O)C3)c(C)c2c1 (stereo not drawn)	17%	17%	·	14%	-16%
COc1ccc(/C=C/C(=O)c2ccncc2)c2ccccc12	-4%	2%	-57%	-5%	?
O=C(NC1CCCCC1)C(c1ccccc1)N(C(=O)c1csnn1)C1CCCC1 (stereo not drawn)	-3%	4%	·	1%	3%
CN(C)c1ccc(/C=C(\C#N)c2ccccc2)cc1	4.1µM*	29%	·	0.56µM*	1.3µM*
CSc1ccccc1-c1nnc(-c2ccc(Cl)c(Cl)c2)o1	?	?	12%	?	7.6µM*
NNCCc1ccccc1	16%	15%	4%	14µM*!	?
COc1cc(/C=C(\C#N)c2nc3ccccc3o2)ccc1O	?	-2%	·	20%	7.6µM*
O=C(NC[C@H](O)c1ccccc1)c1ccccc1	·	·	14µM*	·	·
Oc1ccc(Nc2nc(-c3cccnc3)cs2)cc1	?	21%	·	1%	9.5µM*
CS(=O)(=O)N1CCN(C(=O)c2cc(-c3cccnc3)nc3ccc(Br)cc23)CC1	-5%	-2%	-9%	1%	-13%
Cc1cccc(Nc2nnc(SCc3cc(=O)n4cc(C)ccc4n3)s2)c1	-11%	-1%	-10%	0%	-5%
O=C(O)/C(=C\c1ccc(Br)cc1)NC(=O)c1cccs1	2%	-5%	·	1%	4%
